Screen size: about 5,500 compounds; about 2,000 (36%) were called active. Another 18% or so got no clear call; they are omitted. No stated cut-off is given here; in the data, active means normalized growth mostly below about 0.91 (no sharp cut-off); inconclusive means no clear call, values can overlap the other calls; inactive means mostly above about 0.92. The list shows a part of the results.
Experiment: chemical genetic growth profiling, strain panel (AID 1159580);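 further: tested at 20 µM; growth read once vehicle control cultures reached saturation at 30 °C; 1 = growth at the plate median or of vehicle wells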
Settings: S. cerevisiae deletion strains, growth OD

Measured: normalized growth

CC(C)NCC(O)COc1ccc(CCOCC2CC2)cc1 (configuration not stated)
inactive: locus YAL040C, strain CLN3, stronger effect = lower value 1.05 | locus YCL061C, strain MRC1 (second series), stronger effect = lower value 1 | locus YER002W, strain NOP16, stronger effect = lower value 1.03 | locus YGR078C, strain PAC10, stronger effect = lower value 0.994 | locus YMR307W, strain GAS1, stronger effect = lower value 0.998 | locus YNL153C, strain GIM3, stronger effect = lower value 1.01 | locus YNL175C, strain NOP13, stronger effect = lower value 1.02 | locus YNL197C, strain WHI3, stronger effect = lower value 1.03 | locus YNL224C, strain SQS1, stronger effect = lower value 1.01 | locus YOR083W, strain WHI5 (second series), stronger effect = lower value 1.05 | locus YPL055C, strain LGE1, stronger effect = lower value 0.998 | locus YPL241C, strain CIN2, stronger effect = lower value 1

Reference: PubChem BioAssay AID1159580 (chemical genetic matrix, 2015)
